# High-throughput results from PubChem.
# Shn3 inh set2: reduction of Shn3 3'UTR firefly luciferase signal, primary screen, Schnurri-3 inhibitor project, cell-based, Clone20 osteoblasts, set 2; Clone20 osteoblast Shn3 3'UTR firefly luciferase, 24 h; inhibition, % at 12.5 µM; actives 0.52% (n = 360,000); AID 588674, 2011;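 active means mean inhibition of at least 75% with every replicate also reaching 75%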;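 further: 0% = median of neutral control wells and 100% = pilot-screen positive control compound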
# KKLEB tox: cytotoxicity in KKLEB CF airway cells, primary screen, cytotoxicity control for CF NF-kB inhibitor project, cell-based, uHTS, fluorescence assay plates | KKLEB CF airway cells viability, ATPlite luminescence, overnight; stronger effect = lower value; cells stimulated with P. aeruginosa culture filtrate | activity change (cytotoxicity), % at 5 µM | actives 0.36% (n = 360,000) | AID 602141, 2011;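 active means corrected activity change at or below -50% at 5 µM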
# HIF-2a inh: HIF-2a reporter inhibitors, primary screen, luminescence, 786-0 RCC cells; inhibition, % at 18.8 µM; AID 624352, 2012; 786-0 RCC cells HIF-2a reporter, luciferase luminescence, overnight; actives 0.72% (n = 360,000);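 active means inhibition of the luminescence signal of 40% or more relative to plate controls, in a single-dose primary screen at 18.75 µM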
# CF NFkB block: inhibitors of PAF-induced NF-kB signaling, primary screen, cell-based, GFP fluorescence, uHTS. inhibition, % at 5 µM. actives 0.86% (n = 360,000). AID 588850, 2011. KKLEB NF-kB-GFP reporter, GFP fluorescence overnight;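 active means at least 50% inhibition at 5 µM, scaled per plate between neutral and stimulator controls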;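 further: PAF is a Pseudomonas aeruginosa culture filtrate used as stimulus; plate controls were PAF-stimulated DMSO wells for no effect and unstimulated DMSO wells for full effect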
# Peg3 promoter: Peg3 promoter-driven luciferase inhibitors, primary screen, cell-based, HeLa, luciferase luminescence | actives 1.7% (n = 360,000) | HeLa PEG-Prom luciferase reporter, overnight | inhibition, % at 20 µM;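 active means inhibition of at least 50% at 20 µM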
# Active calls of the source: *; . = no result given. Most compounds without a hit are left out; they make up all but 2.6% or so of the library.
SMILES,Shn3 inh set2,KKLEB tox,HIF-2a inh,CF NFkB block,Peg3 promoter
O=C(/C=C/Nc1ccc(F)cc1F)c1cccs1,-6,-68*,-7,-13,12
Cc1cc(/C=C(\C#N)C(=O)NCCc2c[nH]c3ccccc23)c(C)n1C,9,3,-2,3,-7
CC/C(=C(\c1ccc(O)cc1)c1ccc(OCCN(C)C)cc1)c1ccccc1,-17,4,18,-26,57*
O=C(CCc1ccc(O)cc1)c1c(O)cc(O)cc1O,-15,18,-16,8,1
NC(=O)c1cccc2ccccc12,.,-3,15,-7,20
O=C(O)CCS(=O)(=O)c1nc(-c2cccs2)cc(C(F)(F)F)n1,-18,-1,5,16,12
COc1cc2c(-c3ccc(O)cc3)nc3c(c(C)nn3-c3ccccc3)c2cc1OC,26,-27,21,-40,77*
Cc1ccccc1C(=O)NNC(=O)CSc1nnc(-c2ccncc2)n1-c1ccccc1,-23,2,22,-6,7
O=C(COC(=O)c1ccccc1NCCO)NCc1cccs1,-20,15,-44,2,-33
O=C1NC[C@H](c2ccccc2)OC(=O)[C@@H](Cc2ccc(F)cc2)C/C=C\C[C@H]1CC(=O)N(CCO)Cc1ccccc1,27,-53*,6,84*,68*
COc1ccc(/C=C2\SC(=S)N(CCCC(=O)N3CCN(C)CC3)C2=O)cc1,-22,0,45*,-8,-25
C[C@]12C=CC(=O)C=C1CC[C@@H]1[C@@H]2C(=O)C[C@@]2(C)[C@H]1CC[C@]2(O)C(=O)COC(=O)CCC(=O)O,0,2,10,0,-23
CC(=O)Nc1ccc(Br)c2ccccc12,16,8,19,4,6
Oc1[nH]c2ccccc2c1N=Nc1nc(Nc2ccccc2)nc(N2CCOCC2)n1,83,-15,-16,34,70*
O=C(NCC1CCCO1)c1nnc(Cc2ccc(F)cc2)o1 (stereo not drawn),4,-8,1,12,16
COc1ccc(CNC(=O)Nc2nc(C(N)Cc3ccc(C(F)(F)F)cc3)cs2)cc1 (stereo not drawn),6,-8,2,23,95*
CCCCC(=O)Nc1ccc(C(=O)OC2CCCCC2)cc1,14,-18,-30,6,-32
Cc1nc(-c2ccc3c(c2)OCCO3)cs1,-57,-1,-196,9,-227
CC1=CC(=O)C(C(C)C)=C/C1=C(\c1cc(C(C)C)c(OP(=O)(O)O)cc1C)c1ccccc1C(=O)O,9,12,22,-31,67*
COc1cccc(C(=O)N/N=C(/c2ccccc2)c2ccccn2)c1,79,16,-15,4,86*
COc1cccc(Nc2nc(C(N)Cc3ccc(F)cc3)cs2)n1 (stereo not drawn),-7,-28,-9,37,114*
COc1cc(CNC(=O)Nc2nc(C(N)Cc3ccc(Cl)cc3)cs2)cc(OC)c1OC (stereo not drawn),54,-9,1,22,86*
CCOc1ccccc1Nc1cc(C)nc2ccccc12,92*,-15,19,9,10
CCCC(=O)O[C@]1(C(=O)COC(C)=O)CC[C@H]2[C@@H]3C[C@H](F)C4=CC(=O)C=C[C@]4(C)[C@@]3(F)[C@@H](O)C[C@@]21C,26,-14,22,63*,-4
COc1ccc(NC(=S)c2ccc3ccccc3n2)cc1,-77,11,-224,-46,-318
SMILES,Shn3 inh set2,KKLEB tox,HIF-2a inh,CF NFkB block,Peg3 promoter
Cc1ccc(S(=O)(=O)Nc2cccc3ncccc23)cc1,-4,2,12,-4,9
COc1ccc(C[C@H]2CN3C(=NC[C@@H]3Cc3ccccc3)N2CCNC(=O)CCC2CCCCC2)cc1,84,2,5,21,99*
Cn1nc(C(C)(C)C)cc1C(=O)N1CCCCC1c1cc(C(=O)Nc2cccc3c2CCCC3)no1 (stereo not drawn),81*,14,10,-7,22
Cc1c(Cl)cccc1N/C(SCC(=O)N1CCCCCC1)=C(/C#N)c1nc2ccccc2s1,45,-65*,36,54*,45
COc1cc(/C=N/NC(=S)Nc2cccc(C(=O)O)c2)ccc1O,17,-6,43*,-3,12
CCOC(=O)Cc1c(C)nc(Cc2ccc(OC(C)C)cc2)[nH]c1=O,4,-20,20,-14,7
Cc1cc(N/N=C/c2ccc(O)cc2)c2cccc(C)c2n1,0,8,11,-152,110*
CCN1CCN(Cc2ccc(NC(=O)c3ccc(C)c(NC(=O)c4nccn4C)c3)cc2C(F)(F)F)CC1,16,1,6,28,-26
COc1ccc(-c2nn(-c3ccccc3)cc2/C=N/NC(=O)c2ccc(Br)o2)cc1,16,14,-141,-25,90*
CC(CN1CCN(Cc2ccccc2)CC1)OC(=O)c1ccco1 (stereo not drawn),.,11,13,0,14
COc1ccc(-n2c(C)c(C(C)=O)c3cc(OC(C)=O)ccc32)cc1,18,-11,35,83*,16
